In PubChem BioAssay one finds composite z-score and z-score data, which are given here for six compounds.

Assay [1] in a line: compounds binding Alexa647 anti-His antibody – biochemical, small-molecule microarray, 635 nm fluorescence, artefact control for SMM control protein annotation, primary screen (AID 1128).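 Further: score merges feature fluorescence with signal-to-noise for each printed compound spot.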 The note with it: higher = more signal.
Assay [2] relates to Human papillomavirus type 1a E7 protein (residues 1-88). The assay can be described thus: HPV1a E7 small-molecule binders, primary screen, biochemical, small-molecule microarray, residues 1-88, 635 nm (AID 1129). The note with it: small-molecule microarray binding, fluorescence 635 nm; higher = more signal.
The target in assay [3] is Focal adhesion kinase 1 (Homo sapiens) (UniProt Q05397). The assay can be described thus: PTK2 protein binding on printed compound slides – biochemical, small-molecule microarray, 635/667 nm fluorescence, BSA, DTT, primary screen (AID 1130).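 Further: composite of spot emission at 667 nm and signal to noise over triplicate slides.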 The note with it: 635 nm fluorescence, higher = more signal.
In assay [4] the test system is Fibrinogen (Alexa647-labelled). The assay can be described thus: Alexa647-fibrinogen binding to printed small molecules – biochemical, small-molecule microarray, 635/667 nm fluorescence, artefact control for SMM control-protein annotation, profiling panel (AID 1131).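 Further: z-score merges 667 nm fluorescence with per-spot signal-to-noise over triplicate slides.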 The note with it: fibrinogen-A647 binding fluorescence, higher = more signal.
The target of assay [5] is Follistatin (Homo sapiens) (UniProt P19883). The assay can be described thus: FST protein binding to printed compounds – biochemical, small-molecule microarray, 635/667 nm fluorescence, primary screen (AID 1132). The note with it: 635 nm fluorescence, higher = more signal.
The target in assay [6] is Fibroblast growth factor 2 (Homo sapiens) (UniProt P09038). Description: basic fibroblast growth factor binding to printed compounds – biochemical, small-molecule microarray, 635/667 nm fluorescence, primary screen (AID 1133). The note with it: FGF2, fluorescence 635/667, higher = more signal.
Assay [7] can be described thus: JC-1 mitochondrial potential readout, lung cancer cells – cell-based, A549, JC-1 fluorescence, basal, 24 h, 100 nL, profiling panel (AID 1138).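 Further: A549 lung adenocarcinoma cells under basal conditions with no added stimulus; test concentration not given here.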 Conditions: higher = more signal.
The next assay deals with Lefty1. Description: Lefty1 protein binding to printed compounds – biochemical, small-molecule microarray, 635/667 nm fluorescence, primary screen (AID 1139). The note with it: fluorescence 635/667, higher = more signal.
Assay [8] has as its system wheat germ agglutinin (Triticum aestivum), Alexa647-labelled. Description: Alexa647-WGA lectin binding to printed small molecules – biochemical, small-molecule microarray, 635/667 nm fluorescence, artefact control for SMM control-protein annotation, profiling panel (AID 1140).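 Further: score merges 667 nm feature emission with signal to noise over triplicate slides.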 The note with it: WGA-A647 binding, 635 nm fluorescence, higher = more signal.
Assay [9] addresses Luciferin 4-monooxygenase (Photinus pyralis) (UniProt P08659). Description: inhibition of purified Photinus pyralis luciferase – biochemical, luminescence, purified enzyme, 2006 set, primary screen (AID 1141).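 Further: cell-free assay with purified firefly luciferase at 100 ng per well in PBS; test concentration not given here.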 Conditions: purified firefly luciferase, SteadyGlo luminescence, 30 min; higher = more signal, called active from +8 up or from −8 down.
In assay [10] the test system is Wnt5a (protein binding on small-molecule microarray). Description: small molecules binding Wnt5a protein – biophysical, small-molecule microarray, 635/667 nm fluorescence, primary screen (AID 1142).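 Further: fluorescence read at 667 nm with signal to noise per printed feature.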 The note with it: 635 nm fluorescence, higher = more signal.
Assay [11] in a line: ATP-based viability of Huh7 replicon cells – cell-based, CellTiter-Glo luminescence, basal, 48 h, cytotoxicity control for HCV replication inhibitor project, primary screen (AID 1143).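 Further: Huh7 hepatoma cells carrying a hepatitis C replication reporter with no stimulus; test concentration not given here.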 The note with it: higher = more signal, called active from +8 up or from −8 down. On the technique in general: A replicon is a self-replicating genome or part of one, used to study replication in cells.

The nature of assay [12]: Pseudomonas biofilm growth suppression – PAO1 strain, BacTiter-Glo luminescence, LB-PBS, primary screen (AID 1144). Conditions: P. aeruginosa PAO1 biofilm, 12 h, higher = more signal.
Assay [13] in a line: basal CRE-LacZ reporter activity in PC12 – cell-based, unstimulated, primary screen (AID 1145). The note with it: no forskolin, luminescence, 4.5 h, higher = more signal, called active from +8 up or from −8 down.
Assay [14] is described as follows: forskolin-driven CRE-LacZ activity in PC12 – cell-based, CRE-LacZ reporter, forskolin-stimulated, primary screen (AID 1146).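 Further: PC12 cells with 6xCRE LacZ reporter stimulated by forskolin 10 µM; beta-galactosidase reporter signal reflecting CREB driven transcription.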 Conditions: luminescence, 4.5 h, higher = more signal, called active from +8 up or from −8 down.
In assay [15] the target is Streptavidin (Streptomyces avidinii) (UniProt P22629). The assay can be described thus: compounds binding control protein streptavidin – biophysical, small-molecule microarray, 635/667 nm fluorescence, artefact control for SMM compound annotation, primary screen (AID 1147).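 Further: signal reflects streptavidin binding to arrayed compounds as a control protein.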 The note with it: higher = more signal.
Assay [16] in a line: probe aInhba binding on compound microarray – biochemical, small-molecule microarray, 635/667 nm fluorescence, primary screen (AID 1148).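 Further: score merges 667nm spot fluorescence with signal-to-noise for antibody binding to printed compounds.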 The note with it: higher = more signal.
The target of assay [17] is Torsin-1A (Homo sapiens) (UniProt O14656). The assay can be described thus: TOR1A wild-type binding on microarray – cell lysate, small-molecule microarray, lysate, 635/667 nm, primary screen (AID 1149). The note with it: COS7 hTOR1A-WT lysate, 635 nm fluorescence, higher = more signal.
For assay [18] the target is unchanged. Description: torsin A mutant lysate binding on microarrays – cell lysate, small-molecule microarray, COS7 lysate, 635/667 nm fluorescence, primary screen (AID 1150).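 Further: score pools 667 nm emission and signal to noise measuring lysate protein binding.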 Conditions: COS7 hTOR1A mutant lysate, 635 nm fluorescence, higher = more signal.
In assay [19] the test system is Sonic hedgehog protein (Shh). Description: Sonic hedgehog microarray binding compounds – biochemical, small-molecule microarray, 635/667 nm fluorescence, primary screen (AID 1151).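 Further: Shh protein binding to compounds spotted on small-molecule microarray slides; score combines spot fluorescence intensity with signal-to-noise across triplicate slides.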 The note with it: 635 nm fluorescence, higher = more signal.

The structures appear in SMILES notation. “And” between values parts separate entries of the source, which are not always exact repeats. Identical values can stand only once. The source made the active and inactive calls. Unless noted, how the calls were made is not given here.

Sequence of Luciferin 4-monooxygenase (Photinus pyralis) (P08659 whole entry, looked up): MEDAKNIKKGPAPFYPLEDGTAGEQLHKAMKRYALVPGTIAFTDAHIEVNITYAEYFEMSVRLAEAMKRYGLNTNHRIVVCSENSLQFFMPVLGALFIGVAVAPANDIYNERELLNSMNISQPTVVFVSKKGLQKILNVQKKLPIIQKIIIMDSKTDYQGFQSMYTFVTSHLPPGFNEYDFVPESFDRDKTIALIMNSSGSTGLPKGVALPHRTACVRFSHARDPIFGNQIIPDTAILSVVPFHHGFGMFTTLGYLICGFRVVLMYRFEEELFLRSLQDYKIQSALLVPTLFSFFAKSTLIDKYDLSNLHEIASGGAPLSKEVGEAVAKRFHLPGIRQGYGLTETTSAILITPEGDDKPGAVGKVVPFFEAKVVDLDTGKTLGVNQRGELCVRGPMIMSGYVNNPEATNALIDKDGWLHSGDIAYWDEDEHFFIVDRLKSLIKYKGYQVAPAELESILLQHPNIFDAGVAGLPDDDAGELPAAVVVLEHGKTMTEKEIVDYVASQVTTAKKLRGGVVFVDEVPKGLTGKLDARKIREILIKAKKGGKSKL
Sequence of Focal adhesion kinase 1 (Homo sapiens) (Q05397 whole entry, looked up): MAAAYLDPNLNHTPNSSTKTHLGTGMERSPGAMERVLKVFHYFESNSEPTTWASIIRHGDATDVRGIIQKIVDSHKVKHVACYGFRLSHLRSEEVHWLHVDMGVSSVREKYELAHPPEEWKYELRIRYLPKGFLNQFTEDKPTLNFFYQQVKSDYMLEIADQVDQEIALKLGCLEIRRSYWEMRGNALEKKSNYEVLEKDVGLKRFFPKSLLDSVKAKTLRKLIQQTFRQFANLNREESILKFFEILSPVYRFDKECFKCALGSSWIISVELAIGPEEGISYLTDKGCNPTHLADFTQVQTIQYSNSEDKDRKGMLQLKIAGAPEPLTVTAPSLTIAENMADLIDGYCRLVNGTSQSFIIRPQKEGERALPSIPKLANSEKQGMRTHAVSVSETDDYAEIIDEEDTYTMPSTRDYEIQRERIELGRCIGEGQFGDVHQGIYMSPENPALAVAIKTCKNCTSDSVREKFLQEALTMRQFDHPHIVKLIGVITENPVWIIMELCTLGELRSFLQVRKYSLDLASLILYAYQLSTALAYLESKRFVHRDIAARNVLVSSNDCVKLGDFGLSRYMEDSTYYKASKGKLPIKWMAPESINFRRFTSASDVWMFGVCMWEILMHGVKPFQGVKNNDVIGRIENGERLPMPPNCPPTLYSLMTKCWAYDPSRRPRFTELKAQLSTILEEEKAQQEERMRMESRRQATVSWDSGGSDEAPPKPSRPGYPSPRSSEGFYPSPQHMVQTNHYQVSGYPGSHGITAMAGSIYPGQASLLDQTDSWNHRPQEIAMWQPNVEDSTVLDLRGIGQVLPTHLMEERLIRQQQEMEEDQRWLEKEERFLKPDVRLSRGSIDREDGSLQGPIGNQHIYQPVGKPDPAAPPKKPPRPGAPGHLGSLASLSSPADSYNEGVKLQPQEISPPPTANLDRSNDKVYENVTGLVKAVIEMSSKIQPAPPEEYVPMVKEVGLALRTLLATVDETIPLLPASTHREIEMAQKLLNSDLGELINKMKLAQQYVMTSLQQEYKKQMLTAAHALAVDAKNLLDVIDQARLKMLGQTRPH
Sequence of Streptavidin (Streptomyces avidinii) (P22629 whole entry, looked up): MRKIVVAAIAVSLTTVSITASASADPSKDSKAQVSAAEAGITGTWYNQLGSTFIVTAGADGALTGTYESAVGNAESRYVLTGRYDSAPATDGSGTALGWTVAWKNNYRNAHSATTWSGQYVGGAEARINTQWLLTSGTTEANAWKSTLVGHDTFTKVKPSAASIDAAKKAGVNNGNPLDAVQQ
Sequence of Torsin-1A (Homo sapiens) (O14656 whole entry, looked up): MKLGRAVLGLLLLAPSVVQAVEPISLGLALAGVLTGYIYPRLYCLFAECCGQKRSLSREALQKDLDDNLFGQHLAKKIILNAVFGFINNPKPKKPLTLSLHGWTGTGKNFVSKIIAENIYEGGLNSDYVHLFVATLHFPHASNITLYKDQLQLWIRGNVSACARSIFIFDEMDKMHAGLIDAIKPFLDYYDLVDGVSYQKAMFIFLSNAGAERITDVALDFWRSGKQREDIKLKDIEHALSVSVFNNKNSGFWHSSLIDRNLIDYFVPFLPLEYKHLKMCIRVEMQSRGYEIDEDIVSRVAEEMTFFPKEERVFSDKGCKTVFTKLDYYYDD
Sequence of Follistatin (Homo sapiens) (P19883 whole entry, looked up): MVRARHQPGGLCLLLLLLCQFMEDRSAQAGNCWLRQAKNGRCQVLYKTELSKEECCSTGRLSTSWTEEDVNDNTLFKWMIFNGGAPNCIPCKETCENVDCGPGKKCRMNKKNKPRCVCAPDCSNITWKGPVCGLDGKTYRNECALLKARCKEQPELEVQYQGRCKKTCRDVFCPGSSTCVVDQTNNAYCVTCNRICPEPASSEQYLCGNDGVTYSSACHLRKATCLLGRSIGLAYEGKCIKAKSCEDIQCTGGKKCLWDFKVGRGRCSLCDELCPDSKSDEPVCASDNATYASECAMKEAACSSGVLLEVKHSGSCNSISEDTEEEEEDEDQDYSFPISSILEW
Sequence of Fibroblast growth factor 2 (Homo sapiens) (P09038 whole entry, looked up): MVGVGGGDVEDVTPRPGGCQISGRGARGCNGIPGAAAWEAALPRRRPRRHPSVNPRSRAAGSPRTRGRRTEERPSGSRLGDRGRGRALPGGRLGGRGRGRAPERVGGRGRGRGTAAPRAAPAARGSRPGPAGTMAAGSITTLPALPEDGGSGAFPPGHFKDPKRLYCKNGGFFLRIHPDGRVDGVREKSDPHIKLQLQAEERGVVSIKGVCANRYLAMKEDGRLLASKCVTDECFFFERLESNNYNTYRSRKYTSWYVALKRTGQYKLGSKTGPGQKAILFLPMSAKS

In the case of `COC(=O)C1=C(C)N(Cc2ccccc2)C2=C(C(C)=O)C[C@@](O)(C(=O)OC)C(=O)N2[C@@H]1c1ccccc1`, the composite z-score in [1] was 1.23 and -0.0396; in assay [2], 0.5 and 0.2; in assay [3] it was 0.271 and -0.209; in assay [4], -0.378 and 1.02; in [5], 0.247 and 0.12; in assay [6], 1.55 and 0.0618. The composite z-score is 1.18 and 0.158 in the assay on Lefty1; -0.48 and 0.228 in assay [8]; 0.491 and 0.0879 in assay [10]; -0.192 and -0.271 in [15]; 0.0212 and -0.0136 in assay [16]; 1.39 and 0.336 with Torsin-1A (Homo sapiens) [17]. Besides, the composite z-score with Torsin-1A (Homo sapiens) [18] is 1.69 and -0.0069; in [19], 1.74 and 0.806. The z-score in assay [7] is 1.18 and 1.72; in assay [9], -0.458 (inactive) and -1.7 (inactive); in assay [11] it was -0.451 (inactive) and -1.18 (inactive); in assay [12], -2.16 (inactive); in assay [13], 3.35 (inactive) and 4.53 (inactive); in assay [14], -0.711 (inactive) and -0.239 (inactive).
Take `C=CCN(Cc1ccccc1)C(=O)C1N(CCOCCO)C(=O)C2C(C(=O)O)C3C=CC21O3` (stereo not given): the composite z-score in assay [1] is -1.85 and -0.223; in assay [2], -0.804 and -0.812; in assay [3] it was -1.29 and -0.708; in assay [4], -1.23 and -1.34; in assay [5] it was -3.29 and -1.2; in assay [6] it was -2.01 and -1.98. The composite z-score with Lefty1 is -2.56 and -2.05; in assay [8], -0.94 and -1.25; in [10] it was -0.0792 and -1.24; in assay [15], -1.36 and -1.24; in [16] it was -0.282 and -0.0645; with Torsin-1A (Homo sapiens) [17], -2.62 and -3.49. Further, the composite z-score with Torsin-1A (Homo sapiens) [18] was -1.89 and -3.16; in [19] it was -1.64 and -2. In addition, the z-score was 1.2 and -0.743 in [7]; -0.582 (inactive) and 1.28 (inactive) in [9]; -2.27 (inactive) and 0.247 (inactive) in assay [11]; -0.0168 (inactive) in [12]; -0.484 (inactive) and -0.753 (inactive) in assay [13]; -0.347 (inactive) and -0.736 (inactive) in assay [14].
For `COC(=O)C1=C(C)N(Cc2ccccc2)[C@]23O[C@](C(=O)OC)(C(=O)N2[C@@H]1c1ccccc1)[C@H]1C(=O)N(c2ccccc2)C(=O)[C@H]13`, the composite z-score in assay [1] is 0.798 and 0.258; in [2] it was 1.12 and 0.575; in assay [3], 0.277 and 0.0443; in [4] it was 0.77 and 0.267; in assay [5], 0.516 and 1.01; in [6], 0.562 and 0.626. The composite z-score was 0.477 and 1.27 in the assay on Lefty1; 1.07 and 0.541 in [8]; 0.115 and 0.0304 in [10]; 0.32 and 0.436 in assay [15]; 0.201 and -0.0552 in [16]; 0.718 and 0.667 with Torsin-1A (Homo sapiens) [17]. The composite z-score was 0.476 and 0.211 with Torsin-1A (Homo sapiens) [18]; 0.833 and 1.14 in assay [19]. For the same compound, the z-score is 0.6 and 0.565 in assay [7]; -0.207 (inactive) and -0.978 (inactive) in [9]; -0.123 (inactive) and -0.532 (inactive) in [11]; -1.18 (inactive) in [12]; -0.165 (inactive) and 0.472 (inactive) in assay [13]; -1.65 (inactive) and -0.623 (inactive) in [14].
On to `CC(CO)N1C(=O)[C@@H]2C3C(=O)OCCC=C[C@H]3OC23C=CCN(CCN2CCOCC2)C(=O)[C@@H]13` (stereo not given in full), for which the composite z-score in [1] was 1.29 and 1.37; in assay [2], -0.795 and -0.0944; in assay [3], 0.0101 and 1.02; in assay [4], -0.288 and 0.15; in assay [5], 0.319 and -0.0336; in assay [6], -0.454 and -1.45. Also, the composite z-score in the assay with Lefty1 was 0.373 and 0.526; in [8], -0.0856 and 0.329; in assay [10], -0.0538 and 0.351; in assay [15] it was -0.0427 and 1.12; in assay [16] it was -0.0719 and 0.0053; with Torsin-1A (Homo sapiens) [17] it was -0.674 and 0.148. Also, the composite z-score is -0.198 and 0.276 in the assay with Torsin-1A (Homo sapiens) [18]; 0.521 and 0.746 in assay [19]. The z-score in assay [7] was -0.0837 and -0.32; in assay [9], -0.272 (inactive) and -0.263 (inactive); in assay [11], -0.0826 (inactive) and 0.0065 (inactive); in [12], 0.129 (inactive) and 0.971 (inactive); in assay [13], 0.317 (inactive) and -0.492 (inactive); in assay [14], 0.643 (inactive) and 0.22 (inactive).
For the compound `C[C@@H](c1ccccc1)N1C(=O)[C@H]2[C@H]3[C@H](O)[C@H](O)CC(=O)[C@@H]3CC[C@H]2C1=O`, the composite z-score was 0.338 in [1]; 0.793 in assay [2]; 0.866 in assay [3]; 0.212 in assay [4]; 0.605 in [5]; 1.08 in assay [6]. Besides, the composite z-score in the assay with Lefty1 is 1.64; in assay [8] it was 0.108; in [10], 0.314; in [15] it was 0.192; in assay [16], -0.0791; in the assay with Torsin-1A (Homo sapiens) [17], 0.712. The values for the composite z-score (with Torsin-1A (Homo sapiens) [18]; in assay [19]) were 0.113 and 1.04, respectively. For the same compound, the z-score in assay [7] is 0.792; in [9], -1.87 (inactive); in assay [11], -0.961 (inactive); in [12] it was 0.00582 (inactive); in [13], 1.25 (inactive); in [14] it was 0.488 (inactive).
Turning to `C=CCN(CCCC)C(=O)C1N(c2c(Cl)cccc2CO)C(=O)C2C(C(=O)O)C3C=CC21O3` (stereo not given), the composite z-score is -1.86 and 1.18 in [1]; -1.93 and -0.108 in [2]; -0.983 and 0.896 in [3]; -1.58 and -2.29 in assay [4]; -1.71 and -0.64 in assay [5]; -1.09 and -1.49 in assay [6]. The composite z-score in the assay on Lefty1 was -2.11 and -0.973; in assay [8] it was -1.16 and -0.0139; in assay [10] it was -0.77 and -0.986; in assay [15], -1.03 and -2; in assay [16], -0.231 and 0.72; with Torsin-1A (Homo sapiens) [17] it was -1.67 and 1.69. Moreover, the composite z-score with Torsin-1A (Homo sapiens) [18] is -0.696 and 0.827; in assay [19], -0.979 and -1.17. Moreover, the z-score in assay [7] was -1 and -0.998; in assay [9], 0.758 (inactive) and 1.51 (inactive); in [11] it was -0.0286 (inactive) and -0.784 (inactive); in assay [12] it was 0.0942 (inactive) and -2.19 (inactive); in assay [13] it was -0.887 (inactive) and -1.3 (inactive); in [14], -0.718 (inactive) and -0.285 (inactive).
